Assay outcomes deposited in PubChem BioAssay by NMMLSC.
RGS16-Gao HTS: regulators of human RGS16-Galphao interaction | O15492+P09471 | hit rate 0.38% among 220,000 | binding response (% of control), % at 10 µM | bead-based flow cytometry RGS16-Galphao binding, fluorescence; actives lie on both sides;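 further: Galphao activated by GDP with aluminum fluoride before binding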
Target sequence (O15492 whole entry, looked up): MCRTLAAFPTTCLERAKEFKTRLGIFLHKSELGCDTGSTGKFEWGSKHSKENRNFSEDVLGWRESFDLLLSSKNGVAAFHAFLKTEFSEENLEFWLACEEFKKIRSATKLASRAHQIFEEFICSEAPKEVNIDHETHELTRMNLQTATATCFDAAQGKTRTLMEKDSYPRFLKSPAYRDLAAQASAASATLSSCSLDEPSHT
Target sequence (P09471 whole entry, looked up): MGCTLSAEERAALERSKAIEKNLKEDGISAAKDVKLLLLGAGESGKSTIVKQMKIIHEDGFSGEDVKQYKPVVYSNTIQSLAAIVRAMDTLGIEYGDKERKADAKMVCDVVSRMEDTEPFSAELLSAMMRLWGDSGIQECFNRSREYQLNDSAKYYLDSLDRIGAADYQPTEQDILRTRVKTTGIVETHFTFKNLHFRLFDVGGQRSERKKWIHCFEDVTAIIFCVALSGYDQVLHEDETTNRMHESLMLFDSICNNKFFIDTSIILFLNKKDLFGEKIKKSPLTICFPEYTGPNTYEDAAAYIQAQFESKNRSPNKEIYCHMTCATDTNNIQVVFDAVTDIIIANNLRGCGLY
RGS7-Gao reg: regulators of human RGS7-Galphao interaction; Multiplexed bead flow cytometry, RGS7-Galphao binding; actives lie on both sides; hit rate 0.35% among 220,000; P09471; binding response (% of control), % at 10 µM; in the data active means binding response below about 49% or above about 150%; inconclusive means no clear call, values can overlap the other calls; inactive means in between;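 further: fluorescent Galphao held in activated GDP-AlF4 state binding bead-coupled RGS7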
Target sequence (P09471 whole entry, looked up): as above
GSH fluor: GSH bead compound fluorescence profile; GSH beads flow cytometry, compound fluorescence 488/530 nm; hits give high values; fluorescence (KMESF) at 10 µM; hit rate 0.25% among 190,000; AID 1776; in the data active means fluorescence above about 89;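 further: glutathione beads carrying GST-tagged Bcl family fusion proteins plus one bare bead set; values are compound well signal with DMSO vehicle wells as background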
RGS8-Gao: modulates binding of RGS8 to human Galphao. P09471. multiplexed bead flow cytometry; actives lie on both sides. response (percent of control binding), % at 10 µM. hit rate 0.34% among 220,000; in the data active means response below about 60% or above about 140%; inactive means in between;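 further: Galphao activated as the GDP aluminium fluoride complex binding bead-coupled RGS8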
Avidin bead fluor: avidin bead compound fluorescence profile; Avidin beads, compound fluorescence 488/530 nm, flow cytometry; hits give high values; fluorescence (KMESF) at 10 µM; hit rate 0.38% among 220,000; AID 1775; in the data active means fluorescence above about 47
RGS4-Gao reg: human RGS4-Galphao interaction regulation; hit rate 0.33% among 220,000; binding response (% of control), % at 10 µM; AID 1415; P09471; Multiplexed bead flow cytometry, RGS4-Galphao binding; actives lie on both sides; in the data active means binding response below about 49% or above about 150%; inactive means in between;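 further: fluorescent Galphao activated with aluminum fluoride binding bead-coupled RGS4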
RGS-Gao: RGS4-Galphao interaction regulator (human) | hit rate 99% among 1,600 | multiplexed bead flow cytometry, RGS–Galpha-o binding | AID 1504 | RGS4–Galpha-o binding response, % at 10 µM | shares compounds with RGS16-Gao HTS;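 further: fluorescently labeled Galpha-o bound to GDP with aluminium fluoride binding biotinylated RGS beads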
Biotin-avidin: biotin-avidin bead binding disruption counter-screen; shares compounds with RGS16-Gao HTS; streptavidin beads, fluorescein-biotin binding, flow cytometry; inhibition, % at 10 µM; 1,700 tested, under 10 active; AID 1783;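 active means inhibition above 50%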;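 further: median green fluorescence of gated singlet beads compared with DMSO control wells; 0% = DMSO wells and 100% = complete loss of bead fluorescence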
RGS8-Gao single: confirmation of regulators of human RGS8-Galphao interaction. shares compounds with RGS16-Gao HTS. bead-based flow cytometry RGS8-Galphao binding, fluorescence; actives lie on both sides. binding response (% of control), % at 10 µM. hit rate 3% among 1,700. AID 1836; in the data active means binding response below about 72% or above about 130%; inactive means in between;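 further: Galphao activated as GDP AlF4 complex before binding bead RGS8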
RGS7-Gao single: confirmation of regulators of human RGS7-Galphao interaction. response (percent of control binding), % at 10 µM. shares compounds with RGS16-Gao HTS. hit rate 7.8% among 1,700. bead-based flow cytometry RGS7-Galphao binding; actives lie on both sides; in the data active means response below about 75% or above about 130%; inactive means in between;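 further: fluorescent Galphao activated with GDP and aluminum fluoride binding bead-coupled RGS7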
RGS16-Gao single: RGS16-Galphao interaction regulation, single point confirmation. shares compounds with RGS16-Gao HTS. bead-based flow cytometry, RGS16-Galphao binding; actives lie on both sides. response (% of control binding), % at 10 µM. hit rate 4% among 1,700; in the data active means response below about 74% or above about 130%; inactive means in between;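 further: Galphao activated as the GDP aluminium fluoride complex binding bead-coupled RGS16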
RGS4-Gao confirm: confirmation of regulators of human RGS4-Galphao interaction. shares compounds with RGS16-Gao HTS. RGS4-Galphao binding, multiplexed bead flow cytometry; actives lie on both sides. binding response (% of control), % at 10 µM. hit rate 4% among 1,700; in the data active means binding response below about 74% or above about 130%; inactive means in between
RGS19-Gao conf: RGS19-Galphao interaction regulation, single point confirmation | bead-based flow cytometry RGS19-Galphao binding; actives lie on both sides | response (percent of control binding), % at 10 µM | shares compounds with RGS16-Gao HTS | hit rate 5% among 1,700; in the data active means response below about 50% or above about 160%; inactive means in between;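 further: 100% = no compound control and 0% = blank background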
* hit, by the source's call; i = inactive; ? = inconclusive; . = no result shown; [ ] = dose if it differs, or a comment. Most compounds without a hit are left out; they make up all but 1.2% or so of the library. Unless noted, how the calls were made is not given here.

SMILES	RGS16-Gao HTS	RGS7-Gao reg	GSH fluor	RGS8-Gao	Avidin bead fluor	RGS4-Gao reg	RGS-Gao	Biotin-avidin	RGS8-Gao single	RGS7-Gao single	RGS16-Gao single	RGS4-Gao confirm	RGS19-Gao conf
CCOC(=O)C1=NNC2(c3ccc(C)cc3)C(=O)N(c3ccc(Cl)cc3)C(=O)C12 (stereo unspecified)	99	101	12	100	15	98	.	.	.	.	.	.	.
COC(=O)CNC(c1ccccc1)c1cc(Br)ccc1NC(C)=O (stereo unspecified)	102	79	18	73	6	94	.	1	102	103	98	103	106
CCOC(=O)c1c(-c2cccs2)csc1NC(=O)CN(CC)CC	38	42*	27	55*	2	46*	.	-1	99	95	99	95	105
COCCNC(=O)Cn1nc(-c2ccccc2OC)ccc1=O	383	133	57	158*[activator]	5	133	133*	1	107	82	104	91	56
CCOC(=O)c1ccc[n+](CC(=O)c2ccccc2)c1	14	113	14	54*	4	115	115*	0	100	100	102	99	99
CN(C)S(=O)(=O)c1ccc(N2CCCC2)c(C(=O)NC(c2ccccc2)c2ccccc2)c1	100	101	5	98	7	102	.	.	.	.	.	.	.
CC(C)COc1ncnc2c1sc1nc3c(cc12)COC(C)(C)C3	206*[activator]	?	.	130	75*	224*[activator]	.	-1	102	100	101	100	92
COc1ccc(NC(=O)C(c2cc3c(cc2[N+](=O)[O-])OCO3)N(C)c2ccccc2)cc1 (stereo unspecified)	112	101	8	106	13	102	.	.	.	.	.	.	.
COc1ccccc1-c1c(C)nn2c(N3CCC(C)CC3)cc(C)nc12	11*	?	.	22*	0	17*	.	0	111	112	111	111	101
Cc1nc2ccc(F)cc2cc1C(=O)Nc1cccc(Cl)c1C	103	94	19	100	3	96	.	.	.	.	.	.	.
CC(=O)Nc1ccc(NC(=O)COC(=O)c2ccccn2)cc1	98	111	10	102	12	101	.	.	.	.	.	.	.
S=C(Nc1ccc2nsnc2c1)N1CCCCC1	2.5*	86	7	78	6	86	86*	.	.	.	.	.	.
CN(C)C(=O)C[n+]1cccc(/C=N/O)c1	251*[activator]	110	9	142*[activator]	13	114	114*	0	100	97	101	100	108
CC(C)c1onc(C(=O)N2CCCCC2C)c1[N+](=O)[O-] (stereo unspecified)	-45	23*	14	30*	-1	28*	.	-1	104	102	107	101	103
CN(C)/C=C1\C=C2C(=O)c3ccccc3N2C1=O	224*[activator]	?	.	137	92*	242*[activator]	.	1	143*[activator]	355*[activator]	268*[activator]	271*[activator]	374*[activator]
CCN1CCN(C(=S)c2ccc(OCC(=O)NCc3ccccc3)cc2)CC1	83	154*[activator]	9	90	8	101	101*	0	97	112	97	101	101
COc1ccc(-c2ccc(SCC(=O)N3CCCC3)nn2)cc1OC	104	94	11	99	19	97	.	.	.	.	.	.	.
NS(=O)(=O)c1cccc(NC(=O)Cc2ccc(Cl)c(Cl)c2)c1	150	167*[activator]	14	148*[activator]	12	156*[activator]	.	1	101	97	101	100	87
O=C(Nc1cccc(C(F)(F)F)c1)Oc1ccc(Cl)c2cccnc12	31	?	.	55*	0	26*	.	0	100	100	98	100	96
COc1ccc(NC(=S)NCCc2ccc(F)cc2)c(OC)c1	19*	92	9	66	2	88	88*	-1	100	99	98	100	95
N#CCCN/N=C(/Cc1nc2ccccc2[nH]1)c1cccc(Cl)c1	224*[activator]	198*[activator]	27	169*[activator]	9	247*[activator]	.	1	95	97	93	96	96
O=C(CCCOc1ccc(Cl)cc1Cl)Nc1ccncc1	.	.	40	.	.	.	.	0	104	96	106	101	99
CC(=O)N1CC=C2C(C#N)=C(N)C(C#N)(C#N)C(CCc3ccccc3)C2C1 (stereo unspecified)	.	.	43	.	.	.	.	-2	98	100	101	100	94
NC(=O)Oc1cccc(OC(N)=O)c1	100	?	.	99	6	98	.	.	.	.	.	.	.
COc1ccc(NC(=O)CC2C(=O)N(c3cccc(OC)c3)C(=O)N2Cc2ccco2)cc1 (stereo unspecified)	105	?	16	101	8	100	.	.	.	.	.	.	.
SMILES	RGS16-Gao HTS	RGS7-Gao reg	GSH fluor	RGS8-Gao	Avidin bead fluor	RGS4-Gao reg	RGS-Gao	Biotin-avidin	RGS8-Gao single	RGS7-Gao single	RGS16-Gao single	RGS4-Gao confirm	RGS19-Gao conf
COc1ccc(S(=O)(=O)Nc2ccc(-n3cccc3)cc2)cc1	13*	?	14	14*	0	22*	.	-1	98	94	96	98	77
CC(CNCC1CCCO1)COc1cccc2ccccc12 (stereo unspecified)	i	127	30	176*[activator]	3	117	117*	3	103	99	107	101	112
O=C1c2ccccc2C(=O)N1CC1CCCO1 (stereo unspecified)	98	98	19	100	7	100	.	.	.	.	.	.	.
Cc1oc(CN2CCOCC2)cc1C(=O)O	96	?	24	100	9	101	.	.	.	.	.	.	.
CC(C)C(NS(=O)(=O)c1cccc2nsnc12)C(=O)Nc1nc2ccc(Cl)cc2s1 (stereo unspecified)	103	104	20	101	9	100	.	.	.	.	.	.	.
O=c1c2c3c(sc2nc(NCCOCCO)n1Cc1ccco1)CCCCC3	32	?	.	46*	1	39*	.	2	103	106	105	106	121
